# Inconclusive results are not listed. Calls of active or inactive are those of the source. Unless noted, calls follow the shape of the full dose curve.
# Legend:
# [1] = target: Bile acid receptor (Homo sapiens) (UniProt Q96RI1); assay: qHTS assay for small molecule agonists of farnesoid X receptor signaling (AID 588527); conditions: HEK293T FXR-UAS-bla, beta-lactamase ratio, 16 h; activation: stronger effect = higher value;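 also: series mostly up to about 77 µM; 0% = vehicle basal and 100% = reference agonist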
# Outline: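 FXR-UAS-bla HEK293T, 10% dialyzed FBS; cpds up to 92 uM titration, 16 h 37 C; CCF4 dye 2 h RT; fluorescence. Normalized to chenodeoxycholic acid 100 uM (100%) and DMSO (0%); Hill fit gives EC50, efficacy.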
# [2] = qHTS assay for small molecule agonists of retinoid X receptor alpha signaling (AID 588544); conditions: HEK293T RXRa-UAS-bla, beta-lactamase reporter, 18 h; 530 nm emission;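 as to activation: 0% = DMSO basal wells and 100% = reference agonist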
# [3] = target: Retinoic acid receptor RXR-alpha (Homo sapiens) (UniProt P19793); assay: as above
# [4] = target: Thyroid hormone receptor beta (Homo sapiens) (UniProt P10828); assay: qHTS assay for small molecule agonists of thyroid hormone receptor beta signaling (AID 588545)
# Outline: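 HEK 293 TR-UAS-bla; agonist mode; 18 hrs, 37 C; CCF4, ex 405/em 460 and 530 nm; norm. T3 10 nM = 100%, DMSO = 0%; Hill fit → EC50, efficacy.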
# [5] = qHTS assay for small molecule activators of the p53 signaling pathway (AID 651743; active = well fitted activation curve with a large enough effect in the signal ratio, not every such curve was filed as active; the % refers to the signal ratio; also: series mostly up to about 92 µM; % of control where 0% means no effect); conditions: HCT-116 p53RE-bla, beta-lactamase FRET ratio, 16 h; activation: stronger effect = higher value
# Outline: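 Read-out is fluorescence intensity from the LiveBLAzer B/G FRET substrate, added for 2 hours at room temperature after HCT-116 p53RE-bla cells had been incubated with compounds for 16 hours at 37 C.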
# [6] = qHTS assay for small molecule activators of the nuclear factor-kappa B (NF-kB) signaling pathway (AID 651749; active = well fitted activation curve with a large enough effect in the signal ratio; the % refers to the signal ratio; also: series mostly up to about 77 µM; % of control where 0% means no effect); conditions: NF-kB-bla ME-180 cells, beta-lactamase FRET ratio, 16 h; activation: stronger effect = higher value
# Outline: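 Readout: beta-lactamase reporter driven by an NF-kB response element, detected fluorescently as loss of FRET. Cells were the ME-180 line, treated 16 hr at 37C with pin-transferred compound.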
# [7] = qHTS assay for environmental chemicals that activate the Aryl hydrocarbon Receptor (AhR) signaling pathway (AID 651777; active = well fitted curve in the direction sought with a large enough effect; an effect the other way counts as inactive or inconclusive; also: % of control where 0% means no effect; nearly all actives have a fitted effect of over 15% in size); conditions: 1A2-DRE human hepatoma cells, luciferase, 24 h; activation: stronger effect = higher value
# Outline: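 Human hepatoma 1A2-DRE cells stably carrying a DRE/CYP1A2 promoter–luciferase reporter, 1,200 cells/well, exposed to compound 24 hr at 37 C. Luciferase read by One-Glo luminescence after 30 min at room temperature; increased signal marks AhR activation.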
# [8] = target: Peroxisome proliferator-activated receptor alpha (Homo sapiens) (UniProt Q07869); assay: qHTS assay for small molecule agonists of the peroxisome proliferator-activated receptor alpha (PPARalpha) signaling pathway (AID 651778; active = well fitted curve in the direction sought with a large enough effect; an effect the other way counts as inactive or inconclusive; also: % of control where 0% means no effect); conditions: PathHunter PPARalpha complementation, chemiluminescence, 6 h; max response: stronger effect = higher value
# Outline: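 Chemiluminescence from complemented enzyme reported PPARalpha activation in cells after 6 hr of compound treatment at 37 C. The detection reagent was incubated for 60 min at room temperature, and compounds were scored as agonists.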
# [9] = qHTS assay for small molecule agonists of the antioxidant response element (ARE) signaling pathway measured by Nrf2-dependant transcriptional activity (AID 720636; active = well fitted curve in the direction sought with a large enough effect in the repeat runs; an effect the other way counts as inactive or inconclusive; also: % of control where 0% means no effect)
# Outline: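 ARE-luc HepG2 cells carrying an Nrf2-responsive luciferase reporter, in medium with 1% dialyzed FBS, exposed to compound for 16 hr at 37 C, 5% CO2. Luminescence read 30 min after ONE-Glo addition.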
# [10] = qHTS assay for small molecule agonists of the antioxidant response element (ARE) signaling pathway measured by Nrf2-dependant transcriptional activity - cell viability counter screen (AID 720653; active = well fitted curve in the direction sought with a large enough effect in the repeat runs; an effect the other way counts as inactive or inconclusive; also: % is scaled to controls: 0 for no effect and ±100 for the full control effect); conditions: ARE-bla HepG2 viability, CellTiter-Glo ATP luminescence, 16 h; max response: stronger effect = lower value
# Outline: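 Cytotoxicity counter screen: intracellular ATP quantified by CellTiter-Glo luminescence in the same ARE-bla HepG2 plates, after 16 h compound exposure and a 2 h beta-lactamase substrate step.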
# [11] = qHTS assay for cell viability of HEK293 cells (AID 743288; active = well fitted curve in the direction sought with a large enough effect; an effect the other way counts as inactive or inconclusive; also: % is scaled to controls: 0 for no effect and ±100 for the full control effect; nearly all actives have a fitted effect of over 50% in size); conditions: ATP luminescence (CellTiter-Glo), 18 h; max response: stronger effect = lower value
# Outline: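 Parental HEK293 cells were seeded at 2,000 cells/well, rested at least 5 h at 37 C, then exposed to compounds in DMSO for 18 h at 37 C. Viability was read as ATP-dependent luciferase luminescence after 30 min at room temperature.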
# [12] = qHTS assay for cell viability of the p53RE-bla HCT-116 cell line (AID 743292; active = well fitted curve in the direction sought with a large enough effect; an effect the other way counts as inactive or inconclusive; also: % is scaled to controls: 0 for no effect and ±100 for the full control effect; nearly all actives have a fitted effect of over 55% in size)
# Outline: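 CellSensor p53RE-bla HCT-116 cells (4,000/well) pre-incubated 5 h at 37 C, then exposed to compounds in DMSO for 16 h at 37 C. Viability read as ATP content by CellTiter-Glo luminescence after 30 min at room temperature.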
# [13] = target: Nuclear receptor subfamily 1 group I member 2 (Rattus norvegicus) (UniProt Q9R1A7); assay: qHTS assay for small molecule activators of the rat pregnane X receptor (rPXR) signaling pathway (AID 651751; call rule not given here; also: 0% is about no effect); conditions: rPXR reporter cells, luciferase (One-Glo), 24 h
# [14] = qHTS assay for small molecule antagonists of peroxisome proliferator-activated receptor delta signaling (AID 588535; active = well fitted inhibition curve with a large enough effect in the signal ratio, with a control signal flat, not every such curve was filed as active; the % refers to the signal ratio;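 as to max response: cells co-treated with a PPAR-delta agonist as stimulator during compound exposure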); conditions: HEK293T PPARd-UAS-bla, beta-lactamase FRET ratio, 18 h; 460 nm channel
# Outline: (§1)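 HEK293T PPAR-delta-UAS-bla cells, 4000/well, 2% charcoal/dextran FBS; 5 h 37 C; cpd titration; 18 h 37 C; CCF4 2 h RT; FI 460/530 nm; Hill fit → IC50, efficacy.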
# [15] = target: Peroxisome proliferator-activated receptor delta (Homo sapiens) (UniProt Q03181); assay: as above
# Outline: as §1
# [16] = target: Vitamin D3 receptor (Homo sapiens) (UniProt P11473); assay: qHTS assay for small molecule antagonists of vitamin D receptor signaling (AID 588541);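 also: receptor activated by calcitriol during compound treatment; series mostly up to about 77 µM; % is scaled to controls: 0 for no effect and ±100 for the full control effect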
# Outline: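 Antagonist-mode beta-lactamase reporter assay: HEK293T VDR-UAS-bla cells were exposed to titrated compound alongside 1-alpha,25-dihydroxyvitamin D3 at 3 nM final for 16 h. Values were normalized to the 50 nM agonist control and DMSO basal, with IC50 and efficacy from Hill equation fits.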
# [17] = target: Vitamin D3 receptor (Homo sapiens) (UniProt P11473); assay: qHTS assay for small molecule agonists of vitamin D receptor signaling (AID 588543);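 also: 0% = DMSO basal and 100% = reference agonist control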
# Outline: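 GeneBLAzer VDR-UAS-bla HEK293T cells in 2% charcoal-stripped FBS medium were dosed with compound titrations for 16 h at 37 °C; CCF4 β-lactamase readout (405 nm ex, 460/530 nm em). EC50 and efficacy from Hill fits, normalized to 50 nM calcitriol (100%) and DMSO (0%).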
# [18] = qHTS assay for small molecule antagonists of retinoid X receptor alpha signaling (AID 588546; active = well fitted inhibition curve with a large enough effect in the signal ratio, with a control signal flat, not every such curve was filed as active; the % refers to the signal ratio;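 also: cells stimulated with 9-cis-retinoic acid as agonist; % is scaled to controls: 0 for no effect and ±100 for the full control effect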); conditions: HEK293T RXRa-UAS-bla, beta-lactamase ratio, antagonist mode; measured here: W530 green channel, cytotoxicity proxy
# Outline: (§2)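 Beta-lactamase reporter inhibition, read as CCF4 fluorescence ratio (ex 405, em 460/530 nm) after 2 h at RT. HEK293T UAS-bla cells, 2500/well, were stimulated with 9-cis-RA at 500 or 100 nM final alongside test compound for 18 h at 37 C.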
# [19] = target: Retinoic acid receptor RXR-alpha (Homo sapiens) (UniProt P19793); assay: as above; conditions: HEK293T RXRa-UAS-bla, beta-lactamase ratio, antagonist mode
# Outline: as §2
# [20] = target: Peroxisome proliferator-activated receptor delta (Homo sapiens) (UniProt Q03181); assay: qHTS assay for small molecule agonists of peroxisome proliferator-activated receptor delta signaling (AID 588534);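 also: 0% = DMSO basal wells and 100% = positive control agonist at 10 µM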
# Outline: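 Fluorescence from CCF4 substrate cleavage by beta-lactamase reporter, read 2 hrs at RT, measured agonist activity. Compounds were tested with 18 hrs exposure at 37 C. Concentration-response data fitted to Hill equation.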
# Peroxisome proliferator-activated receptor delta (Homo sapiens), sequence (Q03181 whole entry, looked up): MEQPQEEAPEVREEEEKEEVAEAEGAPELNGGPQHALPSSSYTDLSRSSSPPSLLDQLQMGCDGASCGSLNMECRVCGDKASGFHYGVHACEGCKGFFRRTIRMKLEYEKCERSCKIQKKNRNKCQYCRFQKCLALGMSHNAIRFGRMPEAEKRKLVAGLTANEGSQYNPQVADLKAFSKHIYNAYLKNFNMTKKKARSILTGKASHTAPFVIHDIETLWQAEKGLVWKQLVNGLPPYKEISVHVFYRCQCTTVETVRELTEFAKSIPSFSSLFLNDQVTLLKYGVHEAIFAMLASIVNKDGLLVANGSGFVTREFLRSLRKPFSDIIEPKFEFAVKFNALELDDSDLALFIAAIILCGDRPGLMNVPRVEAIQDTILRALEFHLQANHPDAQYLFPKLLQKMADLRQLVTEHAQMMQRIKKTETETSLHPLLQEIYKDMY
# Thyroid hormone receptor beta (Homo sapiens), sequence (P10828 whole entry, looked up): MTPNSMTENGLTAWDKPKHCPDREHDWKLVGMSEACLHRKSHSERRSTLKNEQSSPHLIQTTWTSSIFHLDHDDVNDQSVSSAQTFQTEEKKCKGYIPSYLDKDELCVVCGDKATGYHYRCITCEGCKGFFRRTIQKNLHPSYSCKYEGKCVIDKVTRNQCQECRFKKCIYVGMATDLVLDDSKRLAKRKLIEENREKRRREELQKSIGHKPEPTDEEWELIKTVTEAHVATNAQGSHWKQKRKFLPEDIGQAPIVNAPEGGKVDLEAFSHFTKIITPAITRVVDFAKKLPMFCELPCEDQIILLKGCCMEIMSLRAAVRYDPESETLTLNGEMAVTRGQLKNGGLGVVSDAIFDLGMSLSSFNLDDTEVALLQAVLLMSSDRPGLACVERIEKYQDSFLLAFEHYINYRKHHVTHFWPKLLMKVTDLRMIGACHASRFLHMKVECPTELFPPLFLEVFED
# Retinoic acid receptor RXR-alpha (Homo sapiens), sequence (P19793 whole entry, looked up): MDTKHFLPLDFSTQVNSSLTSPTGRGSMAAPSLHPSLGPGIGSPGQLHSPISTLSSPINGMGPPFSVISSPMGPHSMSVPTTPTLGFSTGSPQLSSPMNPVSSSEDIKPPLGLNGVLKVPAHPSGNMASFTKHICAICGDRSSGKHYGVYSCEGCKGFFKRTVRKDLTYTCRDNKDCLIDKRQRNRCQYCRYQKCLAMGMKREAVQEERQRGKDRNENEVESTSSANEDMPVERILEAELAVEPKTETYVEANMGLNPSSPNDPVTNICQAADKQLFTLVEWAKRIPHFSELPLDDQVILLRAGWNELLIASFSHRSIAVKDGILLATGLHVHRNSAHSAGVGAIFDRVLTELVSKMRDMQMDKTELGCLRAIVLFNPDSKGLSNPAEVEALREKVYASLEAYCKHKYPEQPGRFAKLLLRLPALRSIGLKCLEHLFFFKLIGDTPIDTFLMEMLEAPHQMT
# Peroxisome proliferator-activated receptor alpha (Homo sapiens), sequence (Q07869 whole entry, looked up): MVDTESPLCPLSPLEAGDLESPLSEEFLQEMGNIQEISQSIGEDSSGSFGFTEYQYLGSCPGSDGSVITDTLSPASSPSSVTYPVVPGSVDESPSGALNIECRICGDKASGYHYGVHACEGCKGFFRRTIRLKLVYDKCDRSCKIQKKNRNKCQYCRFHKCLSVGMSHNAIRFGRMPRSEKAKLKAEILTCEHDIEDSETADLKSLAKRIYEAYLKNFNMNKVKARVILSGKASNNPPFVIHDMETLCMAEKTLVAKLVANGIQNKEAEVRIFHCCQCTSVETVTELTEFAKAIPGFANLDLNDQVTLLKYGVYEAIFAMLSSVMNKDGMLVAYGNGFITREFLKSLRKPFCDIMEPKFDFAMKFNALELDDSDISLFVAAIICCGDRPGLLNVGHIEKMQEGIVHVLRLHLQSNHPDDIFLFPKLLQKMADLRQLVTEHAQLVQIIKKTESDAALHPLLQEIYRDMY
# Nuclear receptor subfamily 1 group I member 2 (Rattus norvegicus), sequence (Q9R1A7 whole entry, looked up): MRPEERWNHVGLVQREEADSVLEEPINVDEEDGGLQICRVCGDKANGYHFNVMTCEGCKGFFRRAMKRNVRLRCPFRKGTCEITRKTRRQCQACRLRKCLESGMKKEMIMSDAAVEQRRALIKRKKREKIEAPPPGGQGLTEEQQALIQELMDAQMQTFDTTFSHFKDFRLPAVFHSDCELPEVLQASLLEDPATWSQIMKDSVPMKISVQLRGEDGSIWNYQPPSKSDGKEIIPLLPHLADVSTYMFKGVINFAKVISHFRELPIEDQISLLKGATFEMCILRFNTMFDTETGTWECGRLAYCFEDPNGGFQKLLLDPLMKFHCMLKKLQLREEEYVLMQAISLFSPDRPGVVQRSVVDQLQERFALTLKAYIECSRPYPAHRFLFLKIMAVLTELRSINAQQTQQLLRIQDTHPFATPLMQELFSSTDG
# Vitamin D3 receptor (Homo sapiens), sequence (P11473 whole entry, looked up): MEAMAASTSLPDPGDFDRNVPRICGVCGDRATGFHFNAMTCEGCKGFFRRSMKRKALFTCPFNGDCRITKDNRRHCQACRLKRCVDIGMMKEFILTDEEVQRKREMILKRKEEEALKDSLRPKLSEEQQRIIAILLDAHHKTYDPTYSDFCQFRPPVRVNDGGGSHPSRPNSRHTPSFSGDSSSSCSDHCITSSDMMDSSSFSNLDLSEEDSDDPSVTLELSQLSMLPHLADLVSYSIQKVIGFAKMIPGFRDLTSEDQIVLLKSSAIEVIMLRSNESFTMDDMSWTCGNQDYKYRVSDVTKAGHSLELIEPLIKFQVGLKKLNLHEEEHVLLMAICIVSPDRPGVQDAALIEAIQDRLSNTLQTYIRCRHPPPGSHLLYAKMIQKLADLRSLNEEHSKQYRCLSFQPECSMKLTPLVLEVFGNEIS
# Bile acid receptor (Homo sapiens), sequence (Q96RI1 whole entry, looked up): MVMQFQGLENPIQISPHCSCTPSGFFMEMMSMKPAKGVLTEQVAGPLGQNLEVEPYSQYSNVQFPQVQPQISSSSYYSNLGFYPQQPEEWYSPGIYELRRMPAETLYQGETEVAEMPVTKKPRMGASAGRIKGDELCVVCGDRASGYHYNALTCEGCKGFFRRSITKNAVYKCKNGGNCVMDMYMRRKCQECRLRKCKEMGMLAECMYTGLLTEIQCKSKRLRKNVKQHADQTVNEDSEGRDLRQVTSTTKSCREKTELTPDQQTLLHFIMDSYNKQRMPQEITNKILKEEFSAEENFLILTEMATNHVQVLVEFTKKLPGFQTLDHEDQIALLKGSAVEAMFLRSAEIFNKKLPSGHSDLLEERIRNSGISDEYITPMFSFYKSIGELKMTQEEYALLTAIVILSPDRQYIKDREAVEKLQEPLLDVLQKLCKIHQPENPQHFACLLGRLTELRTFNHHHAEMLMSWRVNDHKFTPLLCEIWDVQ
Compound,activation [1],max response [2],Potency [3],Potency [4],activation [5],activation [6],activation [7],max response [8],Potency [9],max response [10],max response [11],Potency [12],max response [13],max response [14],Potency [15],Potency [16],outcome [17],max response [18],max response [19],outcome [20]
CCC(C)(c1ccc(O)cc1)c1ccc(O)cc1,1.29% (inactive),3.09%,inactive,inactive,-1.26% (inactive),-1.76% (inactive),-1.12% (inactive),-1.57% (inactive),inactive,-14.2% (inactive),-0.148% (inactive),inactive,-0.68% (inactive),–,–,–,–,–,–,–
COC(=O)c1ccccc1S(=O)(=O)NC(=O)Nc1nc(C)nc(OC)n1,-2.54% (inactive),–,–,inactive,6.08% (inactive),–,-1.13% (inactive),5.99% (inactive),inactive,13.7% (inactive),9.36% (inactive),–,-8.23% (inactive),36.9%,inactive,inactive,inactive,-10.3%,25.6% (inactive),–
CCNc1nc(NC(C)C)nc(SC)n1,–,-4.47%,inactive,inactive,–,-1.51% (inactive),0.555% (inactive),-2.07% (inactive),inactive,4.35% (inactive),-10.8% (inactive),inactive,-3.53% (inactive),5.95%,inactive,inactive,inactive,-15.6%,-29% (inactive),–
CC(C)COP(=O)(OCC(C)C)OCC(C)C,4.76% (inactive),-15.8%,inactive,inactive,-2.4% (inactive),-3.3% (inactive),-1.96% (inactive),-1.01% (inactive),inactive,-13.2% (inactive),-10% (inactive),inactive,-5.22% (inactive),21.8%,inactive,inactive,inactive,-13.9%,3.45% (inactive),inactive
COP(=O)(OC)Oc1nc(Cl)c(Cl)cc1Cl,–,28.3%,inactive,inactive,6.76% (inactive),1.02% (inactive),1.43% (inactive),-0.672% (inactive),inactive,-0.97% (inactive),–,inactive,0.764% (inactive),–,–,inactive,inactive,-0.949%,1.04% (inactive),–
CCOP(=O)(OCC)Oc1cc(C)nc(C(C)C)n1,-3.07% (inactive),–,–,inactive,-7.84% (inactive),–,-0.423% (inactive),-1.71% (inactive),inactive,16.1% (inactive),7.77% (inactive),–,-12.9% (inactive),22.9%,inactive,–,–,13.6%,18.7% (inactive),inactive
c1ccc2c(c1)[nH]c1ccccc12,–,–,–,–,–,–,–,–,inactive,–,–,–,–,–,–,–,–,–,–,inactive
O=C(O)c1c(Cl)ccc2cc(Cl)cnc12,0.431% (inactive),-15.1%,inactive,inactive,–,-0.182% (inactive),2.06% (inactive),-2.09% (inactive),inactive,-9.56% (inactive),-11.4% (inactive),inactive,-2.15% (inactive),71.4%,inactive,inactive,inactive,3.11%,-13.1% (inactive),inactive
CC(Oc1cccc(Cl)c1)C(=O)O (stereo not given),–,-3.83%,inactive,inactive,0.409% (inactive),–,-0.19% (inactive),-0.485% (inactive),inactive,-0.643% (inactive),-4.52% (inactive),inactive,-1.92% (inactive),47.7%,inactive,inactive,inactive,-2.12%,-12.8% (inactive),inactive
Cc1nc(N(C)C)nc(OC(=O)N(C)C)c1C,2.16% (inactive),0.351%,inactive,inactive,–,–,-0.147% (inactive),-0.626% (inactive),inactive,-25.3% (inactive),-11.4% (inactive),inactive,-4.44% (inactive),13.1%,inactive,inactive,–,-14.1%,5.66% (inactive),inactive

# Source: PubChem BioAssay (NCATS)
